This is an account of results in PubChem BioAssay (NCATS).

Records with an inconclusive call do not appear. Values without a mark were called inactive. Activity calls are given as the source filed them. Calls come from the whole dose curve; as a rule, active = well fitted curve in the direction sought with a large enough effect; inconclusive = small, poorly fitted or top-dose-only effect, or another doubt; inactive = no such curve, though single readings can be large; an effect the other way counts as inactive or inconclusive.

The test system of one assay is MCC-13. The experiment in a line: qHTS assay to identify novel small-molecules to repurpose for Merkel cell carcinoma treatment (AID 1296009). Note: nearly all actives have a fitted effect of over 60% in size. The settings on record: MCC and control cell lines, CellTiter-Glo viability, 72 h; series mostly up to 46 µM. Summed up: (§1)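 Dose-response viability screen; 72 hr exposure at 37 degree celsius; CellTiter-Glo added, 10 min room temperature, luminescence read; RLUs scaled between no-cell and DMSO wells.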

For another assay, the system named is MCC-26. The description is as above. The settings on record: MCC and control cell lines, CellTiter-Glo viability, 72 h; series mostly up to 46 µM. In a few lines: as §1
A further assay relates to MKL-1. The assay is described as above. To be noted: MCC and control cell lines, CellTiter-Glo viability, 72 h; series mostly up to 46 µM. Summed up: as §1
The next assay deals with MKL-2. The description is as above. The settings on record: MCC and control cell lines, CellTiter-Glo viability, 72 h; series mostly up to 46 µM. Summed up: as §1
A further assay deals with UISO. The assay is described as above. To be noted: MCC and control cell lines, CellTiter-Glo viability, 72 h; series mostly up to 46 µM. In a few lines:
as §1

For a further assay, the system named is WaGa. The assay is described as above. The settings on record: MCC and control cell lines, CellTiter-Glo viability, 72 h; series mostly up to 46 µM. In a few lines: as §1
The next assay relates to CAOV3. The experiment in a line: Primary qHTS to identify gynecologic anti-cancer compounds using libraries of approved drugs and bioactive compounds (AID 1345084). Note: nearly all actives have a fitted effect of over 55% in size. Note: potency is the fitted concentration of half-maximal effect. To be noted: Gynecologic cancer cell panel viability, ATPlite luminescence, 48 h; series mostly up to 57.5 µM. In a few lines:
(§2)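 Five-concentration response, 48 h; readout is ATP-driven luciferase luminescence.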

Another assay deals with CASKI. The assay is described as above. To be noted: Gynecologic cancer cell panel viability, ATPlite luminescence, 48 h; series mostly up to 57.5 µM. Summed up: as §2
The test system of a further assay is HeLa. The assay is described as above. The settings on record: Gynecologic cancer cell panel viability, ATPlite luminescence, 48 h; series mostly up to 57.5 µM. Summed up: as §2
A further assay deals with Hek293T. Described as above. The settings on record: Gynecologic cancer cell panel viability, ATPlite luminescence, 48 h, control line for the selectivity index; series mostly up to 57.5 µM. Summed up: as §2
In the next assay the test system is JEG-3. Described as above. The settings on record: Gynecologic cancer cell panel viability, ATPlite luminescence, 48 h; series mostly up to 57.5 µM. In a few lines: as §2
For the next assay, the system named is OV90. Described as above. The settings on record: Gynecologic cancer cell panel viability, ATPlite luminescence, 48 h; series mostly up to 57.5 µM. Summed up:
as §2

Another assay has as its system PA-1. Described as above. To be noted: Gynecologic cancer cell panel viability, ATPlite luminescence, 48 h; series mostly up to 57.5 µM. Summed up: as §2
In another assay the test system is Tov112D. Described as above. The settings on record: Gynecologic cancer cell panel viability, ATPlite luminescence, 48 h; series mostly up to 57.5 µM. In a few lines:
as §2

Another assay relates to C33A. The description is as above. The settings on record: Gynecologic cancer cell panel viability, ATPlite luminescence, 48 h; series mostly up to 57.5 µM. In a few lines: as §2
A further assay has as its system Es-2. The description is as above. The settings on record: Gynecologic cancer cell panel viability, ATPlite luminescence, 48 h; series mostly up to 57.5 µM. Summed up: as §2
The test system of a further assay is Tov-21-G. Described as above. The settings on record: Gynecologic cancer cell panel viability, ATPlite luminescence, 48 h; series mostly up to 57.5 µM. Summed up: as §2
Another assay concerns SKOV3. The assay is described as above. The settings on record: Gynecologic cancer cell panel viability, ATPlite luminescence, 48 h; series mostly up to 57.5 µM. In a few lines: as §2
% is set by controls: 0 for no effect and ±100 for the full control effect.

As to `CC(C)(C)c1nc(-c2cccc(NS(=O)(=O)c3c(F)cccc3F)c2F)c(-c2ccnc(N)n2)s1`, the Potency result in the assay with MCC-13, in the assay with MCC-26, with MKL-1, with MKL-2, in the assay on UISO and in the assay on WaGa was “inactive” each time. Also, the Potency result in the assay with CAOV3, with CASKI, in the assay with HeLa, in the assay with Hek293T, in the assay with JEG-3 and with OV90 was “inactive” in each case. Moreover, the Potency result in the assay on PA-1 and with Tov112D was “inactive” throughout.

In the case of `Cc1nc(C(=O)NCC(=O)O)c(O)c2ccc(Oc3ccccc3)cc12`, the Potency entry with MCC-13, with MCC-26, in the assay on MKL-1, with MKL-2, in the assay with UISO and in the assay with WaGa was “inactive” each time. For the same compound, the Potency entry with C33A, in the assay with CAOV3, with CASKI, in the assay with Es-2, in the assay with HeLa and in the assay on Hek293T was “inactive” in each case. Also, the Potency entry with JEG-3, in the assay with OV90, with PA-1, in the assay with Tov-21-G and with Tov112D was “inactive” throughout.

Regarding `CC(C)N(CCCNC(=O)Nc1ccc(C(C)(C)C)cc1)C[C@H]1O[C@@H](n2cc(Br)c3c(N)ncnc32)[C@H](O)[C@H]1O`, the Potency result in the assay on MCC-13, with MCC-26, with MKL-1, with MKL-2 and in the assay on WaGa was “inactive” each time.

`O=S(=O)(O)c1ccc2cc(N=Nc3cc(S(=O)(=O)O)c4cccnc4c3O)ccc2c1`: the Potency result in the assay on MCC-13, with MCC-26, in the assay with MKL-1, in the assay on MKL-2, with UISO and with WaGa was “inactive” throughout. Besides, the Potency result in the assay on C33A, with CAOV3, in the assay on CASKI, in the assay on Es-2, with HeLa and with Hek293T was “inactive” throughout. Also, the Potency result with JEG-3, in the assay on OV90, in the assay with PA-1, with SKOV3, in the assay with Tov-21-G and in the assay on Tov112D was “inactive” in each case.

Take `C#CCN(C)CC1=Cc2ccccc2Oc2ccccc21`: the Potency result in the assay with MCC-13, in the assay with MCC-26, in the assay on MKL-1, in the assay on MKL-2 and in the assay on WaGa was “inactive” throughout.

`CC1CCN(c2cc(N3CCN(C)CC3)ccc2NC(=O)c2cc(C#N)c[nH]2)CC1`: the Potency result in the assay with MCC-13, with MCC-26, in the assay on MKL-1, in the assay with MKL-2, in the assay with UISO and with WaGa was “inactive” throughout. For the same compound, the Potency result with C33A, with CAOV3, in the assay with CASKI, in the assay on Es-2, in the assay on HeLa and with Hek293T was “inactive” each time. Further, the Potency result in the assay on JEG-3, with OV90, with PA-1, in the assay on SKOV3, with Tov-21-G and in the assay on Tov112D was “inactive” each time.

Consider `CNC(=O)c1cc(COc2nnc(Nc3ccc(Cl)cc3)c3ccoc23)ccn1`, for which the Potency result with MCC-13, in the assay with MCC-26, in the assay with MKL-1, with MKL-2 and in the assay on WaGa was “inactive” in each case.

Regarding `CO[C@H]1C=CO[C@@]2(C)Oc3c(C)c(O)c4c(O)c(c(C=NN5CCN(C)CC5)c(O)c4c3C2=O)NC(=O)C(C)=CC=C[C@H](C)[C@H](O)[C@@H](C)[C@@H](O)[C@@H](C)[C@H](OC(C)=O)[C@H]1C`, the activity change, negative = cytotoxicity in the assay on MCC-13 was -0.156% [at 9.22 µM]; with MCC-26 it was -1.4% [at 9.22 µM]; with MKL-1, -4.29% [at 9.22 µM]; in the assay with MKL-2, -21.3% [at 9.22 µM]; in the assay with UISO, 4.05% [at 9.22 µM]; in the assay with WaGa, -1.76% [at 9.22 µM].

Regarding `C[C@@H](O[C@H]1OCCN(Cc2n[nH]c(=O)[nH]2)[C@@H]1c1ccc(F)cc1)c1cc(C(F)(F)F)cc(C(F)(F)F)c1`, the Potency entry in the assay on MCC-13, with MCC-26, in the assay with MKL-1, in the assay with MKL-2 and in the assay with WaGa was “inactive” in each case.

As for `CC1(C)OC2CC3C4CC(F)C5=CC(=O)C=CC5(C)C4C(O)CC3(C)[C@]2(C(=O)CO)O1` (stereo not given in full), the Potency entry with MCC-13, with MCC-26, in the assay with MKL-1, with MKL-2, in the assay on UISO and in the assay with WaGa was “inactive” in each case.

`CN1CCN(c2cccc(Nc3nc4c(-c5ccc(S(C)(=O)=O)cc5)cccn4n3)c2)CC1`: the Potency entry with MCC-13, in the assay with MCC-26, with MKL-1, in the assay on MKL-2, with UISO and with WaGa was “inactive” throughout. The Potency result in the assay with C33A, in the assay on CASKI, in the assay with Es-2, in the assay on HeLa, in the assay with Hek293T and in the assay with JEG-3 was “inactive” each time. Also, the Potency result in the assay with OV90, in the assay on PA-1 and in the assay on Tov112D was “inactive” throughout. Also, the Potency in the assay on SKOV3 was 2820 nM (active).

For the compound `COc1cc(Cl)cn2c(-c3cccc(NC4CNC4)n3)cnc12`, the Potency entry in the assay on MCC-13, in the assay on MCC-26, in the assay with MKL-1, in the assay with MKL-2, with UISO and with WaGa was “inactive” throughout.

Turning to `c1ccc(-c2oc3ncnc(NC[C@@H]4CCCO4)c3c2-c2ccccc2)cc1`, the Potency result in the assay with MCC-13, in the assay with MCC-26, with MKL-1, in the assay on MKL-2, with UISO and in the assay on WaGa was “inactive” each time. The Potency result with C33A, in the assay with CASKI, in the assay with Es-2, in the assay on HeLa, with Hek293T and in the assay with JEG-3 was “inactive” each time. In addition, the Potency entry with OV90, with PA-1, in the assay with SKOV3 and with Tov-21-G was “inactive” each time.

For `CN(C)CCN(Cc1ccc(Cl)cc1)c1ccccn1`, the Potency entry in the assay on MCC-13, in the assay on MCC-26, with MKL-1, in the assay with MKL-2, in the assay on UISO and with C33A was “inactive” each time. In addition, the Potency result in the assay on CAOV3, in the assay on CASKI, with Es-2, with HeLa, in the assay with Hek293T and with JEG-3 was “inactive” each time. The Potency result in the assay on OV90, with PA-1, in the assay on SKOV3, with Tov-21-G and in the assay on Tov112D was “inactive” throughout.

In the case of `OC[C@H]1O[C@@H](O[C@H]2[C@@H](O)[C@@](O)(CO)O[C@@H]2CO)[C@H](O)[C@@H](O)[C@@H]1O`, the Potency result in the assay with MCC-13, in the assay with MCC-26, in the assay on MKL-1, in the assay with MKL-2, in the assay with UISO and in the assay on WaGa was “inactive” throughout.

For the compound `CC(C)C[C@H](NC(=O)c1cc2ccccc2s1)C(=O)N1CCN(C(=O)[C@H](CO)NS(=O)(=O)c2ccc(Cl)cc2Cl)CC1`, the Potency result in the assay on MCC-13, with MCC-26, with MKL-1, with MKL-2 and in the assay on WaGa was “inactive” in each case.
